Here are results for 61 molecules from PubChem BioAssay AID1851 (National Center for Advancing Translational Sciences (NCATS), 2009).

Out of some 16,000 compounds screened, about 2,600 (16%) were called active. Another 20% or so got no clear call; they are omitted. Only a sample is shown. A number with no mark means an inactive call. Calls follow the shape of the dose curve; as a rule, active = well fitted curve in the direction sought with a large enough effect; inconclusive = small, poorly fitted or top-dose-only effect, or effect the other way; inactive = no such curve, though single readings can be large or run the other way.
% is scaled to controls: 0 for no effect and ±100 for the full control effect.

Chain of Cytochrome P450 2D6 (Homo sapiens) (P10635 whole entry, looked up): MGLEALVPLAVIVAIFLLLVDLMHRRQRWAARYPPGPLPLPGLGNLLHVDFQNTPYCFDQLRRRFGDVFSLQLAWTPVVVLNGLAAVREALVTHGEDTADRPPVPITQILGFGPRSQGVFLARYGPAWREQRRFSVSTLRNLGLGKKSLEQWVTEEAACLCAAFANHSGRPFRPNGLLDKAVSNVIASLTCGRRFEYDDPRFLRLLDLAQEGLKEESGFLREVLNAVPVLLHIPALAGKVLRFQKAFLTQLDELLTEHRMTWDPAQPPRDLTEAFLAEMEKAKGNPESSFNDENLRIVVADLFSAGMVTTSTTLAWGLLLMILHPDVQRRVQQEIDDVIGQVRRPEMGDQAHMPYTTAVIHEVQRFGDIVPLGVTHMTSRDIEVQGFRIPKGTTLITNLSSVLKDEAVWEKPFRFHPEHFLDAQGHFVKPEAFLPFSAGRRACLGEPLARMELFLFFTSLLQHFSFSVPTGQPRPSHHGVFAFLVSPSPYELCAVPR

The test has as its target Cytochrome P450 2D6 (Homo sapiens) (UniProt P10635). Description: Cytochrome panel assay with activity outcomes. The following applies: recombinant CYP, pro-luciferin dealkylation, luminescence, p450-cyp2d6; series mostly up to 57.1 µM.
Turning to `Cc1ccc(NC(=O)c2ccccc2C(=O)O)cc1C`, the activity, negative = inhibition is -8.28% [at 11.4 µM].
As usually defined, the AC50 is the midpoint of the concentration-response curve, whichever way the signal moves. `CCCN(CCC)CCCNS(=O)(=O)c1cc(Br)cc2c1N(C(C)=O)CC2`: the AC50 entry is “inactive”.
In the case of `CC[C@]1(O)C[C@@H]2CN(CCc3c([nH]c4ccccc34)[C@](C(=O)OC)(c3cc4c(cc3OC)N(C=O)[C@H]3[C@@](O)(C(=O)OC)[C@H](C(=O)OC)[C@@]5(CC)C=CCN6CC[C@]43[C@H]65)C2)C1`, the AC50 entry was “inactive”.
`O=C(c1csnn1)N1CCC2(CC1)CN(c1ccccn1)C2`: the AC50 was 12.6 µM (active).
`COc1ccc(CCNc2cc(-c3ccccc3)nc3ncnn23)cc1`: the AC50 result was “inactive”.
Take `CC(=O)Nc1ccc2c(c1)OCCOCCOc1cc(NC(C)=O)ccc1OCCOCCOCCO2`: the AC50 entry was “inactive”.
The same measure, in the same setting: as for `Cc1ccc(OCC(=O)NNC(=O)c2cccnc2)cc1`, the entry is “inactive”.
For the molecule `CCOC(=O)N1CCN(S(=O)(=O)Cc2ccccc2)CC1`, the AC50 result was “inactive”.
`CCOC(=O)c1c(NC(=O)/C=C/c2ccc3c(c2)OCO3)sc(C)c1CC`: the AC50 result was “inactive”.
Regarding `N#Cc1cccc(-c2cc(NCc3ccccc3)ncn2)c1`, the AC50 entry is “inactive”.
Turning to `CCc1ccc(OCC(=O)OC2CCS(=O)(=O)C2)cc1` (stereo unspecified), the AC50 entry is “inactive”.
As for `Cc1cnn(-c2cc(N/N=C/c3ccccc3F)ncn2)c1`, the AC50 result was “inactive”.
Same read-out and setting: the same measure for `CCCCNCCOCCSc1ccc(Cl)cc1`: 1.58 µM (active).
The same measure, in the same setting: the same measure for `N#Cc1ccc(C(c2nnnn2Cc2ccccc2)N2CCCC2)cc1` (stereo unspecified): 7.94 µM (active); for `COc1c(/C=N/Nc2ccc([N+](=O)[O-])cc2[N+](=O)[O-])c(C)nn1-c1ccccc1`: “inactive”; for `CCCN=C(N)NCCC[C@H](N)C(=O)O`: 7.94 µM (active).
In the case of `O=C(c1cc(C(F)(F)F)cc(C(F)(F)F)c1)N1CCC[C@@]2(CCN(c3ccncc3)C2)C1`, the AC50 result is “inactive”.
Consider `COC(=O)c1ccc(NC(C)=O)o1`, for which the AC50 entry was “inactive”.
Regarding `COc1ccc(C(=O)N/N=C(\C)Cn2nc([N+](=O)[O-])cc2C)cc1`, the AC50 result was “inactive”.
As to `Cn1cccc1C(=O)N1CCC2(CC1)CCN(c1cccc(-c3ccccc3)c1)CC2`, the AC50 result is “inactive”.
With `CN(C)c1ncc2nc(-c3ccc(Cl)cc3)c(=O)n(C)c2n1`, the AC50 entry is “inactive”.
The same measure, in the same setting: as for `O=C1NCCc2c1[nH]c1ccccc21`, the entry is “inactive”; as for `c1cnc(Nc2nc(-c3ccc4ccccc4c3)cs2)nc1`, “inactive”; as for `O=C(CSCc1c(Cl)cccc1Cl)NCc1cccnc1`, 15.8 µM (active).
On to `COc1ccccc1CNc1ncncc1-c1ccccc1Cl`, for which the AC50 is 2 µM (active).
Consider `COc1ccc2c(Cl)c(C(=O)NCCCn3ccnc3)sc2c1Cl`, for which the AC50 is 0.631 µM (active).
In the case of `COc1ccc2[nH]cc(CCNc3ncnc4ccc(-c5c(C)noc5C)cc34)c2c1`, the AC50 is 6.31 µM (active).
Take `NC1=NC2(CCCCCC2)n2c(nc3ccccc32)N1`: the AC50 is 12.6 µM (active).
Consider `CC(C)CN(CC#N)CC(C)C`, for which the activity, negative = inhibition is 1.21% [at 11.4 µM].
`CCCCn1c(SCC(=O)N2CCCC2)nc2c1c(=O)n(C)c(=O)n2C`: the AC50 entry is “inactive”.
Regarding `CCC(=O)OCN1C(=O)C=CC1=O`, the activity, negative = inhibition was 6.64% [at 11.4 µM].
As for `CCN(CC)CCNC(=O)c1ccc(Cl)c(S(=O)(=O)Nc2ccccc2OC)c1`, the AC50 result was “inactive”.
On to `Cc1ccccc1C(=O)N1CCN(c2ccc([N+](=O)[O-])c(NCc3ccco3)c2)CC1`, for which the AC50 result was “inactive”.
On the same count and under the same terms, the same measure for `NC(=O)C[C@H](NC(=O)Cc1ccc(O)cc1O)C(=O)O`: “inactive”; for `CCOc1ccc(/C(O)=C2\C(=O)C(=O)N(CCOCCO)C2c2ccccc2OC)cc1` (stereo unspecified): “inactive”; for `O=C(O)COc1ccc(-c2nccc(-c3cccs3)n2)cc1`: “inactive”.
In the case of `CN(C)c1ccc(/C=C2\SC(=S)N(Nc3ncc(C(F)(F)F)cc3Cl)C2=O)cc1`, the AC50 result is “inactive”.
`Cc1cc(C)c(NC(=O)CS(=O)CC(=O)NCCCc2ccccc2)c(C)c1` (stereo unspecified): the AC50 result is “inactive”.
As for `CCOC(=O)N1CCN(S(=O)(=O)c2ccc3[nH]cc(C(=O)O)c(=O)c3c2)CC1`, the AC50 result is “inactive”.
With `Fc1ccc(C2=Nn3c(Cc4ccccc4F)nnc3SC2)cc1`, the AC50 result was “inactive”.
As for `CN(C)CCCO[C@H]1[C@@H]2OC(C)(C)O[C@@H]2O[C@@H]1[C@H](O)CO`, the activity, negative = inhibition was 1.79% [at 25.6 µM].
As to `N#CCCn1c(=O)cnc2cnc(N3CCOCC3)nc21`, the AC50 result was “inactive”.
As to `Cc1nnc(SCC(=O)Nc2nccs2)[nH]c1=O`, the AC50 result was “inactive”.
On the same count and under the same terms, the same measure for `COc1ccc(NC(=O)N2CCCC3(CCN(C(=O)c4cc(C(F)(F)F)cc(C(F)(F)F)c4)CC3)C2)cc1`: “inactive”; for `C=CCN(CC=C)CC(O)Cn1c2ccccc2c2ccccc21` (stereo unspecified): 0.224 µM (active); for `CC(C)Oc1cccc(-n2c(CCc3c[nH]c4ccc(Br)cc34)nc3ccccc3c2=O)c1`: “inactive”.
For `COc1ccc(-c2ccc(/C=C3\C(=O)N(c4ccccc4)N=C3c3ccccc3)o2)c([N+](=O)[O-])c1`, the AC50 entry was “inactive”.
`N#CCCn1c(=O)c(-c2ccc(Cl)cc2)nc2cnc(N3CCOCC3)nc21`: the AC50 entry was “inactive”.
For `CC1=C(C(N)=O)C(c2ccccc2)n2nc(-c3ccncc3)nc2N1` (stereo unspecified), the AC50 entry was “inactive”.
Consider `CCOc1ccc(-n2cc(C(=O)NCc3ccco3)c3cc(OC)c(OC)cc3c2=O)cc1`, for which the AC50 entry is “inactive”.
For the molecule `CCC(=O)O[C@@H]1[C@H](C)O[C@H](O[C@H]2[C@@H](N(C)C)[C@H](O)[C@@H](O[C@@H]3[C@@H](CC=O)C[C@@H](C)[C@@H](O)/C=C\C=C/C[C@@H](C)OC(=O)C[C@@H](OC(=O)CC)[C@H]3OC)O[C@H]2C)C[C@]1(C)O`, the activity, negative = inhibition is 1.46% [at 25.6 µM].
On the same count and under the same terms, the same measure for `C[C@]1(O)CC[C@H]2[C@H]3CC=C4N5CCN=C5CC[C@@]4(C)[C@H]3CC[C@@]21C`: -4.3% [at 11.4 µM].
In the case of `CCOCC(=O)Nc1cc(-c2cn3cccnc3n2)ccc1C`, the AC50 result is “inactive”.
`CCOC(=O)CC1C(=O)NCCN1S(=O)(=O)c1ccc(Cl)c(Cl)c1` (stereo unspecified): the AC50 result is “inactive”.
As for `CCOC(=O)c1c(NC(=O)Cn2nc([N+](=O)[O-])c(Br)c2C)sc2c1CCC(C)C2` (stereo unspecified), the AC50 result is “inactive”.
The same measure, in the same setting: the same measure for `Cc1noc(C)c1-c1nccc(N2CCN(C)CC2)n1`: “inactive”.
`OC[C@@H]1NC[C@@H](O)[C@H]1O`: the AC50 result was “inactive”.
For `Cc1ccc2[nH]c3c(c2c1)CN(C(=O)CN1c2ccc(F)cc2CCC1C)CC3` (stereo unspecified), the AC50 result is “inactive”.
For `CCn1c(/C=C2/C(=O)N(C)c3ccccc32)nc2ccccc2c1=O`, the AC50 entry was “inactive”.
`O=C(O)c1ccccc1Nc1cccc(OCc2ccc3ccccc3n2)c1`: the AC50 was 7.94 µM (active).
For `O=c1nc(-c2ccccc2)cn[nH]1`, the AC50 result is “inactive”.
